This passage reports binding signal results from paper PMC7862700, “An all-to-all approach to the identification of sequence-specific readers for epigenetic DNA modifications on cytosine”.

Experiment in all cases: DAPPL (digital affinity profiling via proximity ligation, sequencing); 10 mM Tris-HCl pH 7.5, 50 mM NaCl, 1 mM DTT, 4% glycerol, room temperature, 30 min; GST-TFs on glutathione beads, 16-mer random dsDNA library, 0.1% formaldehyde crosslink after washing; high values mean tight binding
The target of one assay is T1, FLI1 (Homo sapiens, UniProt Q01543 1-452).
T1 sequence: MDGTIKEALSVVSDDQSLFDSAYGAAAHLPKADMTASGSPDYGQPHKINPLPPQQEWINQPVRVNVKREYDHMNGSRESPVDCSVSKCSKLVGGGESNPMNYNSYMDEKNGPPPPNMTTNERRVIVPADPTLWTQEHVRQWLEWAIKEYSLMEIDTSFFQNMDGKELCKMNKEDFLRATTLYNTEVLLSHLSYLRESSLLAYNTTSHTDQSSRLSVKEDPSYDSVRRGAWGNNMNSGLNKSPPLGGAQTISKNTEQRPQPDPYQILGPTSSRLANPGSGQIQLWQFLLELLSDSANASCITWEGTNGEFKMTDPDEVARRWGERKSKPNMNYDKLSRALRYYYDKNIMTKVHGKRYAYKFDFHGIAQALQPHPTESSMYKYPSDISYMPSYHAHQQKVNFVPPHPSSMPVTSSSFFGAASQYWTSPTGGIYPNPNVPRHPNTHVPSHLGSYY
The following applies: protein: recombinant; tags: N-terminal GST; dsDNA, one strand shown. The procedure, abridged:
(§1)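 Sequencing on an Illumina NextSeq500 followed washing, crosslinking with 0.1% formaldehyde, proximity ligation (BsaI/T4 ligase, 1 h, 37 °C) and PCR amplification of pools that had been incubated for 30 min at room temperature with 200 nmole of a random double-stranded 16-mer DNA library in Tris/NaCl/DTT/glycerol buffer. Each pool held DNA-barcoded human transcription factors, expressed in yeast as GST fusions and captured on glutathione beads, plus a tag-only sample. Binding signal is a hexamer's read frequency for a factor divided by its frequency in the tag-only sample.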

The target in the next assay is T2, ELK1 (Homo sapiens, UniProt P19419 1-428).
T2 sequence: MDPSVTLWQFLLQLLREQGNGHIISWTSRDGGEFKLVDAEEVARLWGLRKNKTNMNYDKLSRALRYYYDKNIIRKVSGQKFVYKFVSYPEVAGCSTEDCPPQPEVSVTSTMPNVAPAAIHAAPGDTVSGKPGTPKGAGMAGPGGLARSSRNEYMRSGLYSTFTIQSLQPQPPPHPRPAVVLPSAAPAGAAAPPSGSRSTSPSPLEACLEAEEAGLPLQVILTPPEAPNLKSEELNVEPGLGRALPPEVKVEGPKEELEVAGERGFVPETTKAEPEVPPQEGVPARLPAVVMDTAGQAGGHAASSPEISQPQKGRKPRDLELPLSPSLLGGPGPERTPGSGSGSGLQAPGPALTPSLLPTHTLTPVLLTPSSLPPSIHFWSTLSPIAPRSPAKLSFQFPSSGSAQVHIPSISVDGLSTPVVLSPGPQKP
The following applies: protein: recombinant; tags: N-terminal GST; dsDNA, one strand shown. The procedure, abridged:
as §1

In another assay the target is T3, GABPA (Homo sapiens, UniProt Q06546 1-454).
T3 sequence: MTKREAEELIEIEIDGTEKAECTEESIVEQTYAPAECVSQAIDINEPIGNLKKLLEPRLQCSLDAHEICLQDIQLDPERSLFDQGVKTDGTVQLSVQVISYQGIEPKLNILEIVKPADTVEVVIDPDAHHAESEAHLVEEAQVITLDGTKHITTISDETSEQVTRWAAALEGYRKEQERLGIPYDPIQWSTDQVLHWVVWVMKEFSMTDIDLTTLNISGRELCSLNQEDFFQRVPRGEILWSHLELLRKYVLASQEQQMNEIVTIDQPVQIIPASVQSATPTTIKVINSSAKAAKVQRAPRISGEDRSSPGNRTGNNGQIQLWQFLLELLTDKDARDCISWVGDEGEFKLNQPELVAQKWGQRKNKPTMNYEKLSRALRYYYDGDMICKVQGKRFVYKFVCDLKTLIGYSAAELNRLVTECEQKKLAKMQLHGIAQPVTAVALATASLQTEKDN
The following applies: protein: recombinant; tags: N-terminal GST; dsDNA, one strand shown. The procedure, abridged: as §1

The target of the next assay is T4, ERG (Homo sapiens, UniProt P11308 1-479).
T4 sequence: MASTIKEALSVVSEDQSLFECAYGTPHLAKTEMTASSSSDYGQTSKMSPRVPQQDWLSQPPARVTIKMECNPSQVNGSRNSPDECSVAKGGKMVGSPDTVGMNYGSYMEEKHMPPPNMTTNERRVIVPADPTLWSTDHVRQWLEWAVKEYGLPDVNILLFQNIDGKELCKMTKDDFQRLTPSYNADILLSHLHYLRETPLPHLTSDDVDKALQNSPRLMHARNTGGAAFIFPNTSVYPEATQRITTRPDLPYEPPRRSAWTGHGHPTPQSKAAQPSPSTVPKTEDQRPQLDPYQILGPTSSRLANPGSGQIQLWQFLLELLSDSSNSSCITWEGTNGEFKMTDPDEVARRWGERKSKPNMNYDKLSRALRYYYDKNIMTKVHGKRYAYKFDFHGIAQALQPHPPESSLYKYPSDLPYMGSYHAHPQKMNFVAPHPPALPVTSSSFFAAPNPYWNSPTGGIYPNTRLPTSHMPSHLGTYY
The note with it: protein: recombinant; tags: N-terminal GST; dsDNA, one strand shown. The procedure, abridged: as §1

A further assay addresses ELF1 (Homo sapiens, UniProt P32519 1-619). The note with it: protein: recombinant; tags: N-terminal GST; dsDNA, one strand shown. In short, it runs like this: as §1
Another assay has as its target T5, EHF (Homo sapiens, UniProt Q9NZC4 1-300).
T5 sequence: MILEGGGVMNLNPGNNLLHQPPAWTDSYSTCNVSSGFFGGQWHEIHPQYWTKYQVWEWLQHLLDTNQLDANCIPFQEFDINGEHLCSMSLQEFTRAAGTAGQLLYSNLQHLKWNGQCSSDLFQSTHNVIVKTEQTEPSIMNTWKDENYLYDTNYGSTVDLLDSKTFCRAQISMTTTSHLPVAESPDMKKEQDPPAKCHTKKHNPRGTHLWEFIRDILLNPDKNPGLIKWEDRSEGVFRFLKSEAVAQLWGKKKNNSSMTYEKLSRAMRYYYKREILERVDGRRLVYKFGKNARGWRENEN
The following applies: protein: recombinant; tags: N-terminal GST; dsDNA, one strand shown. The procedure, abridged: as §1

In another assay the target is SPI1 (Homo sapiens, UniProt P17947 1-270). The following applies: protein: recombinant; tags: N-terminal GST; dsDNA, one strand shown. In short, it runs like this:
as §1

In the next assay the target is SPIB (Homo sapiens, UniProt Q01892 1-262). The note with it: protein: recombinant; tags: N-terminal GST; dsDNA, one strand shown. The procedure, abridged: as §1
Chain of SPIB (Q01892 whole entry): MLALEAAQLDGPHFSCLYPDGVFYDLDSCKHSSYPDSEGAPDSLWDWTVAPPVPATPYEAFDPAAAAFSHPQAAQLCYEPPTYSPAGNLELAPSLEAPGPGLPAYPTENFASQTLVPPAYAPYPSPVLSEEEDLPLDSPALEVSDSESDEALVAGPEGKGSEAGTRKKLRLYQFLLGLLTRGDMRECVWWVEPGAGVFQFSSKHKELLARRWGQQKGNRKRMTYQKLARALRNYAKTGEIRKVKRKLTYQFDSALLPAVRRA
A further assay addresses T6, ELK3 (Homo sapiens, UniProt P41970 1-407).
T6 sequence: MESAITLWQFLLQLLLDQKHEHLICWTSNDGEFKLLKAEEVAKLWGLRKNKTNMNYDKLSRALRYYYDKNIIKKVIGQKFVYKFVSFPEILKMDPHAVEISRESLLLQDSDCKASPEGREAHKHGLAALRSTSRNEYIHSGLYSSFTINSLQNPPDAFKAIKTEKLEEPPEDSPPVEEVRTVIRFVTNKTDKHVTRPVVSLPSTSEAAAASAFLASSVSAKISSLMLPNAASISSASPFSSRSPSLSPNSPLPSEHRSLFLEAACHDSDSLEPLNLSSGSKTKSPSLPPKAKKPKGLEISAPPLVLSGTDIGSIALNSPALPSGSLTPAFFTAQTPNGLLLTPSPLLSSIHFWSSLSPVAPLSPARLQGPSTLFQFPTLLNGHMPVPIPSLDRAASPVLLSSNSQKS
The note with it: protein: recombinant; tags: N-terminal GST; dsDNA, one strand shown. In short, it runs like this:
as §1

In another assay the target is T7, FEV (Homo sapiens, UniProt Q99581 1-238).
T7 sequence: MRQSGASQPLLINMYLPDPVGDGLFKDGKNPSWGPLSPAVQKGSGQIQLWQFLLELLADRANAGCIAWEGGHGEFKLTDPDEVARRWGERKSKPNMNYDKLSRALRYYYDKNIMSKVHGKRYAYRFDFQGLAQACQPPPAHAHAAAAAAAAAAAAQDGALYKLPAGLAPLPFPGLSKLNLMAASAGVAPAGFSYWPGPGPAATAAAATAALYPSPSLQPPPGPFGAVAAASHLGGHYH
The following applies: protein: recombinant; tags: N-terminal GST; dsDNA, one strand shown. The procedure, abridged: as §1

For the next assay, the target named is ETV5 (Homo sapiens, UniProt P41161 1-510). The following applies: protein: recombinant; tags: N-terminal GST; dsDNA, one strand shown. In short, it runs like this:
as §1

For a further assay, the target named is HSF1 (Homo sapiens, UniProt Q00613 1-529). The note with it: protein: recombinant; tags: N-terminal GST; chain copies: 3; dsDNA, one strand shown. In short, it runs like this:
as §1

Another assay addresses T8, SPIC (Homo sapiens, UniProt Q8N5J4 1-248).
T8 sequence: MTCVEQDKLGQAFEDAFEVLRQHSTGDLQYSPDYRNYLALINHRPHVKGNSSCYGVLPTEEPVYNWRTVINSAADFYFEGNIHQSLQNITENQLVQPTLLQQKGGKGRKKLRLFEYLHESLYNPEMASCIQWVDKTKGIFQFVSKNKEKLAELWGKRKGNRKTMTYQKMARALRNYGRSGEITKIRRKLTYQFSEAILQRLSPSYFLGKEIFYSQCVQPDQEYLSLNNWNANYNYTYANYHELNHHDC
The note with it: protein: recombinant; tags: N-terminal GST; dsDNA, one strand shown. In short, it runs like this:
as §1

Another assay deals with ELF4 (Homo sapiens, UniProt Q99607 1-663). The following applies: protein: recombinant; tags: N-terminal GST; dsDNA, one strand shown. In short, it runs like this: as §1
Chain of ELF4 (Q99607 whole entry): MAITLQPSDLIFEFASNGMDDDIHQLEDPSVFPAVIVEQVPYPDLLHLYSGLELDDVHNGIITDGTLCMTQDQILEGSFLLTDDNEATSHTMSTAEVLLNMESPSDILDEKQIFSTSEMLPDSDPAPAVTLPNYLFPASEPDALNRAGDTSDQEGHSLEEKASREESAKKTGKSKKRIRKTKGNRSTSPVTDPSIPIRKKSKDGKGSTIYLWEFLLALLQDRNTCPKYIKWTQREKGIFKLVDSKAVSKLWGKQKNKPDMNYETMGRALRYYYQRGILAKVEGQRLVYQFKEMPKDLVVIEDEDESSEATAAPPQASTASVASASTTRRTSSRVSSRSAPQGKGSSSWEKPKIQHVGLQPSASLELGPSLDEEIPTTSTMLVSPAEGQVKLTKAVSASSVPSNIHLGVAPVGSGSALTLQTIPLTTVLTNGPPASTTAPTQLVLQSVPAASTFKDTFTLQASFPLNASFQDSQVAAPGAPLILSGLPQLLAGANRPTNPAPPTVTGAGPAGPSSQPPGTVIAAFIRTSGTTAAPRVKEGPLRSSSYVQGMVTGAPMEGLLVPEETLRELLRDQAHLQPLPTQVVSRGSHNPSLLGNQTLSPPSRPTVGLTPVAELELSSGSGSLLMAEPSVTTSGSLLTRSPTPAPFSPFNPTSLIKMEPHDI
Another assay has as its target T9, ELK4 (Homo sapiens, UniProt P28324-2 1-405).
T9 sequence: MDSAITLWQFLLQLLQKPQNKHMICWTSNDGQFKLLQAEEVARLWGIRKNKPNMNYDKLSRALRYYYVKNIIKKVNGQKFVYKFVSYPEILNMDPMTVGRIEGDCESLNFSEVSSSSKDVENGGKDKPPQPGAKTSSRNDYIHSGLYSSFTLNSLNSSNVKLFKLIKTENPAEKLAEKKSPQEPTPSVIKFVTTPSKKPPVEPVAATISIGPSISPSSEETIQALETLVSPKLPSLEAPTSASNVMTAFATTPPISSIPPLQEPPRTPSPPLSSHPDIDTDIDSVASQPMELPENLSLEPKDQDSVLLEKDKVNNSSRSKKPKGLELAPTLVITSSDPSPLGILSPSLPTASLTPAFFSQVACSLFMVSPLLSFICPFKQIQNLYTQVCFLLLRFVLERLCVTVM
The note with it: protein: recombinant; tags: N-terminal GST; dsDNA, one strand shown. In short, it runs like this: as §1

Another assay concerns the target T10, ETV2 (Homo sapiens, UniProt O00321 1-342).
T10 sequence: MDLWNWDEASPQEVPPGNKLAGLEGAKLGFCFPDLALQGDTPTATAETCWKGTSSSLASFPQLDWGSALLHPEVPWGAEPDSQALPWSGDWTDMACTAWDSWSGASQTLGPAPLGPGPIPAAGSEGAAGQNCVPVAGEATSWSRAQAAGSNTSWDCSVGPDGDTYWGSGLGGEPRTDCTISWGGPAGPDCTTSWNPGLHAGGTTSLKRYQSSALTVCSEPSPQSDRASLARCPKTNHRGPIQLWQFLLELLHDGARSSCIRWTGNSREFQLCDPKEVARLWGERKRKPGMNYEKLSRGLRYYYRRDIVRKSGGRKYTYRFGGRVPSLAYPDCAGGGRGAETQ
The following applies: protein: recombinant; tags: N-terminal GST; dsDNA, one strand shown. The procedure, abridged:
as §1

The target in another assay is T11, ELF3 (Homo sapiens, UniProt P78545 1-371).
T11 sequence: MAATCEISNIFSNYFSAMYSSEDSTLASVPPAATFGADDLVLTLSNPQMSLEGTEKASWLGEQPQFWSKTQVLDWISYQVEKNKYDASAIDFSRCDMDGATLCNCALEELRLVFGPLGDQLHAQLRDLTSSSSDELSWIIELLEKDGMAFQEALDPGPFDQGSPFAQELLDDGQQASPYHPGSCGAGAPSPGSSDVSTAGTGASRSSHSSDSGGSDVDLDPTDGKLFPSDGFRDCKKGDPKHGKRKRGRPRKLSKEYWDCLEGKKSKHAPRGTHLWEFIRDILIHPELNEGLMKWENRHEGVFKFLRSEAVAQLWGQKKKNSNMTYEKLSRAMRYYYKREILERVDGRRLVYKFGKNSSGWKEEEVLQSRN
The following applies: protein: recombinant; tags: N-terminal GST; dsDNA, one strand shown. In short, it runs like this:
as §1

The next assay has as its target ETV1 (Homo sapiens, UniProt P50549 1-477). The following applies: protein: recombinant; tags: N-terminal GST; dsDNA, one strand shown. The procedure, abridged:
as §1

Chain of ELF1 (P32519 whole entry): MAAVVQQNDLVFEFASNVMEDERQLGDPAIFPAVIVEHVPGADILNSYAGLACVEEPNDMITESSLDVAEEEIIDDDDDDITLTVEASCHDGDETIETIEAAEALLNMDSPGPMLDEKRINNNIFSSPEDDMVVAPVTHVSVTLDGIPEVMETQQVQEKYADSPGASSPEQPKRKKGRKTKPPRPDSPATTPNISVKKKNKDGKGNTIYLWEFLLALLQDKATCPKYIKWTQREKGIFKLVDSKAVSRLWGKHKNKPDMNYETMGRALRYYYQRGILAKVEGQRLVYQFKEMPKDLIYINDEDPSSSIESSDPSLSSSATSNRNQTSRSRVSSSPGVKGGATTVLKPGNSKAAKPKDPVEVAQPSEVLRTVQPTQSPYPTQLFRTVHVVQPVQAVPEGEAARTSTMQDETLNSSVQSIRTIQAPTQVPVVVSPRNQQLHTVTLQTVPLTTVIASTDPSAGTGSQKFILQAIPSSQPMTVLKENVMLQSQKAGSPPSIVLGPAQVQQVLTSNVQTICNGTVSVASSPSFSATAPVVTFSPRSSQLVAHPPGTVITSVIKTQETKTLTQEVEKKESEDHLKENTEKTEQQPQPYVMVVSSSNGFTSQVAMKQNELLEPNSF
Chain of HSF1 (Q00613 whole entry): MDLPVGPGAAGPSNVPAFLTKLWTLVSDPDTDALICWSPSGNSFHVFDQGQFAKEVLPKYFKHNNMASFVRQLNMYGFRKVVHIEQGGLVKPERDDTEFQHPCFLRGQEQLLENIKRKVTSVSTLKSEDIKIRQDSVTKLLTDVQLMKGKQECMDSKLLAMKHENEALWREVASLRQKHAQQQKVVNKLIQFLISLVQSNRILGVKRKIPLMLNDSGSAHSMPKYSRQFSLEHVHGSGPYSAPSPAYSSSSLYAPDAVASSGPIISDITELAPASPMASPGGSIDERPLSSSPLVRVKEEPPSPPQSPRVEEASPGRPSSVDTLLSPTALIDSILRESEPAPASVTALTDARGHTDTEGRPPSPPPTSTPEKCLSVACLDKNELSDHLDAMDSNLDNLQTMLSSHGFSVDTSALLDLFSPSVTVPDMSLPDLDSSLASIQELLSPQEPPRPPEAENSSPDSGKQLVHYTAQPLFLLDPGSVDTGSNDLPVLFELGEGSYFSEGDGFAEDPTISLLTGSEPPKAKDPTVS
Chain of ETV5 (P41161 whole entry): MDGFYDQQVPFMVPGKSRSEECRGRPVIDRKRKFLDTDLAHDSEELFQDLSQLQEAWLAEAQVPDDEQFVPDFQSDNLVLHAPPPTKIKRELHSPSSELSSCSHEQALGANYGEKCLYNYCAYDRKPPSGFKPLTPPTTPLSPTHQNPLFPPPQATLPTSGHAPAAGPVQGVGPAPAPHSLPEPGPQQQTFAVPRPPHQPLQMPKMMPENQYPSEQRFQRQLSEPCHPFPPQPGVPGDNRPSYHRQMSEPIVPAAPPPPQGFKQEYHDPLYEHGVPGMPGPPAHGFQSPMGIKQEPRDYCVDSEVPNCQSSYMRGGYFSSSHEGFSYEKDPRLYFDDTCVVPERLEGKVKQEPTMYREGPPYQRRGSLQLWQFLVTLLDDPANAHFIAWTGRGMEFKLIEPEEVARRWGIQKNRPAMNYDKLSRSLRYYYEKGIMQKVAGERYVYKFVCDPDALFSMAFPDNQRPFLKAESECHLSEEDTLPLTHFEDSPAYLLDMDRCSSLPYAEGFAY
Chain of ETV1 (P50549 whole entry): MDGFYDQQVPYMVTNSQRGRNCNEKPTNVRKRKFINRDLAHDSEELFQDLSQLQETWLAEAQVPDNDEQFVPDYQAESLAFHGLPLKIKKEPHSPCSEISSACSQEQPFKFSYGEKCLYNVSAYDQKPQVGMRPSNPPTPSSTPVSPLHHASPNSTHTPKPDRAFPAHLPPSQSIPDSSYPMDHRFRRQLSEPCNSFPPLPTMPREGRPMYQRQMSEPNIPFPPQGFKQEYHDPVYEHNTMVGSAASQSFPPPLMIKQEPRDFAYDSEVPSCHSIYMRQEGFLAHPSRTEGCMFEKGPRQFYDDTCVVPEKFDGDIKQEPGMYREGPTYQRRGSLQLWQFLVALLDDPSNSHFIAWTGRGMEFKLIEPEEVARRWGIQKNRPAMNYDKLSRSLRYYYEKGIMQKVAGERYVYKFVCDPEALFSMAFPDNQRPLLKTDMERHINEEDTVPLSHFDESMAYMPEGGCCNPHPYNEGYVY

GTCTTC: the binding signal in the assay with FLI1 was 1.4 fold enrichment (6-mer frequency, TF over GST control); in the assay with ELK1 it was 1.31 fold enrichment (6-mer frequency, TF over GST control); with GABPA, 1.19 fold enrichment (6-mer frequency, TF over GST control); in the assay with ERG, 1.42 fold enrichment (6-mer frequency, TF over GST control); with ELF1, 1.43 fold enrichment (6-mer frequency, TF over GST control); in the assay with EHF, 1.31 fold enrichment (6-mer frequency, TF over GST control). Moreover, the binding signal is 1.28 fold enrichment (6-mer frequency, TF over GST control) with SPI1; 1.29 fold enrichment (6-mer frequency, TF over GST control) in the assay with SPIB; 1.17 fold enrichment (6-mer frequency, TF over GST control) with ELK3; 1.34 fold enrichment (6-mer frequency, TF over GST control) with FEV; 1.31 fold enrichment (6-mer frequency, TF over GST control) with ETV5; 1.17 fold enrichment (6-mer frequency, TF over GST control) with HSF1. Besides, the binding signal is 1.18 fold enrichment (6-mer frequency, TF over GST control) with SPIC; 1.23 fold enrichment (6-mer frequency, TF over GST control) with ELF4; 1.14 fold enrichment (6-mer frequency, TF over GST control) with ELK4; 1.22 fold enrichment (6-mer frequency, TF over GST control) in the assay with ETV2; 1.46 fold enrichment (6-mer frequency, TF over GST control) with ELF3; 1.29 fold enrichment (6-mer frequency, TF over GST control) with ETV1.
